# Screening data (PubChem)
# Sampled rows, rich in hits. Any-hit rate of the full collection: about 0.19%.
# Bim-Bfl-1: inhibitors of Bim binding to Bfl-1, primary screen, biochemical, multiplexed, bead-based flow cytometry | Bcl-2-related protein A1 (Homo sapiens), Q16548 | Bim-Bfl-1 binding inhibition | inhibition, % at 10 µM | 190,000 compounds, 0.12% hits | AID 1008, 2008;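 also: 0% = wells without compound plus tracer and 100% = blocker peptide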
# Target sequence (Q16548 whole entry, looked up): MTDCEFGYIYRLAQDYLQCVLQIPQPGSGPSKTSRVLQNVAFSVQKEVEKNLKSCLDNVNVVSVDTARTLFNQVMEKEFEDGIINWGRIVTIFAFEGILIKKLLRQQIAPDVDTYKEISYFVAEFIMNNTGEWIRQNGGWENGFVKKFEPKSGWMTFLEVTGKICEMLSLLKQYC
# Bim-Bcl-W: inhibitors of Bim binding to Bcl-W, primary screen, biochemical, multiplexed, bead-based flow cytometry | inhibition, % at 10 µM | Bcl-2-like protein 2 (Homo sapiens), Q92843 | 190,000 compounds, 0.02% hits | AID 952, 2007 | Bim peptide-Bcl-W binding;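 also: 0% = bound tracer without compound and 100% = peptide blocker; higher means less fluorescent Bim peptide bound to Bcl-W beads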
# Bcl-B Bim block: inhibitors of Bim-Bcl-B binding, primary screen, biochemical, multiplexed, human Bcl-2 family. bead-based flow cytometry, Bim peptide-Bcl-B binding. inhibition, % at 10 µM. AID 951, 2007. 190,000 compounds, 0.073% hits;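 also: 0% = tracer peptide without compound and 100% = reference inhibitor peptide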
# Bim-Bcl-2: inhibitors of Bim-Bcl-2 binding, primary screen, biochemical, multiplexed, human Bcl-2 family. 190,000 compounds, 0.06% hits. Apoptosis regulator Bcl-2 (Homo sapiens), P10415. Bead-based flow cytometry, Bim peptide-Bcl-2 binding. inhibition, % at 10 µM; in the data active = inhibition above about 40%;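 also: 0% = no compound wells with probe peptide and 100% = reference peptide inhibitor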
# Bim-Bcl-XL: inhibitors of Bim-Bcl-XL binding, primary screen, biochemical, multiplexed, bead flow cytometry, human Bcl-XL; Bim peptide-Bcl-XL binding, fluorescence; inhibition, % at 10 µM; 190,000 compounds, 0.04% hits; AID 1007, 2008
# Target sequence (Q07817 whole entry, looked up): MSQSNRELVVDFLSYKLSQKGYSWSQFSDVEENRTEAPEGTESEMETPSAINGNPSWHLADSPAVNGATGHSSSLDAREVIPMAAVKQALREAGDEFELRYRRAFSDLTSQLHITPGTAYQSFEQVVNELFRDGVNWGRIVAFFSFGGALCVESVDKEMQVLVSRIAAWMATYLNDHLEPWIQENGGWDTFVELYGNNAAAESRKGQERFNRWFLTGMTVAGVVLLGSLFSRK
# Bim-Bcl-XL DR: Bim-Bcl-XL interaction inhibitors, hit retest, confirmation, biochemical, dose response, multiplexed, HTS hits | shares compounds with Bim-Bfl-1 | bead-based flow cytometry, Bim-Bcl-XL binding | inhibition of binding at 100 µM | 40 tested, under 10 active; call rule not given here
# Active calls of the source: *; · = not tested or not shown. Rule as the data show it, unless noted: active = inhibition above about 40%.
SMILES,Bim-Bfl-1,Bim-Bcl-W,Bcl-B Bim block,Bim-Bcl-2,Bim-Bcl-XL,Bim-Bcl-XL DR
O=C1c2ccccc2-c2onc3ccc(N4CCCC4)c1c23,42.0*,63.0*,30.0,46.0*,63.0*,·
Cc1cc(C)c2c(c1)[C@@H]1C=CC[C@@H]1[C@H](c1ccc(S(=O)(=O)N3CCOCC3)cc1)N2,53.0*,25.0,6.0,21.0,10.0,·
O=C(Nc1nnc(COc2ccc(Cl)cc2)s1)c1ccco1,23.0,-9.0,-43.0,-2.0,-15.0,-5.02
COc1cc(N=c2ssnc2Cl)c(OC)cc1Cl,31.0,8.0,-13.0,3.0,10.0,·
COc1ccc(NC(=O)C(=O)N2N=C3CCCCC3C2(O)C(F)(F)F)cc1 (centres undefined),-7.0,-2.0,-5.0,-4.0,-6.0,·
O=C(Nc1nccs1)C1Cc2ccccc2CN1S(=O)(=O)c1ccc(F)cc1 (centres undefined),0.0,-2.0,-2.0,-4.0,-2.0,·
COc1cccc(/C=N/NC(=O)c2ccc([N+](=O)[O-])cc2Cl)c1O,-2.0,-1.0,-3.0,-3.0,-3.0,·
O=C1c2ccccc2C(=O)N1CN(C(=O)COc1ccc(Cl)cc1Cl)c1cccc(F)c1,-5.0,2.0,16.0,0.0,-2.0,-1.37
C#CCOCCOCCOCCNc1nc(N2CCN(C(=O)[C@H]([C@@H](C)CC)n3cc([C@@H](N)CC(C)C)nn3)CC2)nc(N2CCN(C(=O)[C@H](Cc3cc4ccccc4[nH]3)n3cc([C@@H](N)Cc4ccc(O)cc4)nn3)CC2)n1,57.0*,-5.0,71.0*,80.0*,0.0,·
COc1ccc(-c2cc(-c3n[nH]c(=S)n3-c3cccc4ccccc34)[nH]n2)cc1,-5.0,-3.0,-5.0,-3.0,-1.0,·
O=C(COCC(=O)N1CCOCC1)N1CCOCC1,-6.0,0.0,-3.0,-2.0,-2.0,·
CC(=O)OCCCNc1cc(Sc2nc3ccccc3s2)c2nonc2c1[N+](=O)[O-],48.0*,11.0,-4.0,2.0,3.0,4.68
O=C(CSc1nnc(-c2ccc(Cl)cc2)n1-c1ccc(Cl)cc1)N/N=C/c1ccco1,-11.0,0.0,-3.0,-9.0,-5.0,·
COC(=O)c1cc(OC)c(OC)cc1NC(=O)Nc1cccc(C(C)=O)c1,62.0*,3.0,77.0*,85.0*,10.0,·
CNc1ccc(Br)cc(C(=O)/C=C/c2cccc(OC)c2)c1=O,27.0,9.0,-19.0,32.0,8.0,·
Cc1cc2nn(-c3cccc4ccccc34)nc2cc1N,48.0*,13.0,-1.0,15.0,4.0,1.95
CNc1ccc(Br)cc(C(=O)/C=C/c2ccc(OC)cc2OC)c1=O,41.0*,27.0,3.0,25.0,28.0,·
CCCC(=O)OCC(=O)c1[nH]c(C)c(C(C)=O)c1C,-2.0,0.0,-1.0,-1.0,-1.0,·
COc1ccccc1-n1c(-c2ccccc2)c[nH]c1=S,22.0,3.0,-20.0,3.0,-2.0,2.08
COc1ccc(CCn2c(=O)[nH]c3cc(C(=O)N4CCN(c5ccccn5)CC4)ccc3c2=O)cc1OC,-7.0,-1.0,-1.0,0.0,0.0,·
COc1cc(N=C2SSNC2Cl)c(OC)cc1Cl (centres undefined),·,·,·,·,·,10.5
COc1ccc(/C=N/NC(=O)c2cccc(NC(=O)c3ccccc3Cl)c2)cc1OC,-2.0,0.0,-2.0,0.0,-5.0,·
CCN1/C(=C/c2ccc3cc(C)ccc3[n+]2CC)Sc2cc(C)ccc21,1.0,4.0,-25.0,6.0,2.0,·
CCOc1ccccc1CNc1ccc(O)cc1,44.0*,23.0,-15.0,11.0,4.0,0.0435
CNC(CC(=O)c1ccc([N+](=O)[O-])cc1)C(Cl)(Cl)Cl (centres undefined),55.0*,3.0,4.0,11.0,2.0,2.35
SMILES,Bim-Bfl-1,Bim-Bcl-W,Bcl-B Bim block,Bim-Bcl-2,Bim-Bcl-XL,Bim-Bcl-XL DR
Cc1ccc(-c2cc(C(=O)Nc3nccs3)c3ccccc3n2)o1,37.0,4.0,-3.0,11.0,0.0,-0.506
COc1cccc(NC(=O)Nc2ccc(C(C)(C)C)cc2)c1,4.0,2.0,-3.0,-7.0,-1.0,·
Cc1ccc(NC(=O)/C(=C\c2ccc([N+](=O)[O-])cc2)NC(=O)c2ccccc2)cc1,-2.0,-2.0,0.0,-1.0,-7.0,·
COc1cc(CNc2ccc3[nH]c(=O)[nH]c3c2)cc(Br)c1OCC(=O)NC(C)(C)C,9.0,21.0,-8.0,-3.0,2.0,2.86
Cn1c(=O)c2c(nc(Cl)n2CC(=O)N2CCCCC2)n(C)c1=O,-6.0,-3.0,-6.0,0.0,-2.0,·
CN1c2cccc3cccc(c23)N(C)C1c1cccs1,13.0,6.0,-1.0,0.0,2.0,·
COc1ccc(Cl)cc1NC(=O)Cc1c(F)cccc1Cl,-2.0,-2.0,-7.0,-7.0,-6.0,·
CCN1/C(=C/C=C/c2oc3ccc4ccccc4c3[n+]2CC)Oc2ccc3ccccc3c21,35.0,26.0,0.0,8.0,45.0*,·
O=C1c2ccccc2-c2onc3ccc(NCc4ccco4)c1c23,40.0*,70.0*,41.0*,48.0*,76.0*,·
